D1 antag = blocks dopamine activation of the human D1 receptor | P21728 | HEK293 TREx D1 cells, calcium flux, dopamine EC80; active compounds read low | activity change, negative = inhibition, % at 10 µM | 360,000 compounds, 3.2% hits | AID 504652; in the data active means activity change below about -30%; further: on the % scale 0 is the no-effect control and ±100 the full control effect
Target sequence (P21728 whole entry, looked up): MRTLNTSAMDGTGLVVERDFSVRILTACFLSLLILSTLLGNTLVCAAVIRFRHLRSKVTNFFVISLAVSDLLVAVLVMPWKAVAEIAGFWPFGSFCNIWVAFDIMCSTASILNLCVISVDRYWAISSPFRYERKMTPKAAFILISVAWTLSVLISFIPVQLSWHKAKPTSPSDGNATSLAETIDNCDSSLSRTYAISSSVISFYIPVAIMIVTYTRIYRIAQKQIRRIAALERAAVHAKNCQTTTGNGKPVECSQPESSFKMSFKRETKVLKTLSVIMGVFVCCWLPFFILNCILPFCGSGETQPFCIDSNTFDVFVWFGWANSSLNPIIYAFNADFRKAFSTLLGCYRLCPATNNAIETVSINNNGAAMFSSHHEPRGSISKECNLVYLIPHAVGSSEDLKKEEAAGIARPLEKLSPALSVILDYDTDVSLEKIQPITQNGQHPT
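HEK293 T-REx cells expressing inducible, force-coupled D1 receptor; no-wash Ca dye, 30–90 min RT. Cmpd → 180 s read at 1 Hz → EC80 DA → 180 s read.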
D1 ag = agonists of human D1 dopamine receptor; P21728; HEK293 T-REx D1 cells, calcium flux, agonist mode; activation, % at 2 µM; 360,000 compounds, 1% hits; further: 0% is about no effect
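Inducible HEK293 T-REx D1 cells, force-coupled to calcium signalling, were plated at 4000 cells/well with tetracycline and held overnight at 30 C. After no-wash calcium dye loading, compound-evoked calcium rise over 180 s flagged agonists.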
TRHR enhancer = allosterically enhances the human TRH receptor; P34981; TRHR cells, fluo-8 calcium fluorescence, EC20 TRH enhancement; enhancement, % at 2 µM; 360,000 compounds, 0.66% hits; in the data active means enhancement above about 30%; further: 0% is about no effect
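TRHR-expressing cells loaded with fluo-8 calcium dye were read kinetically (ex 480/em 530) during compound addition, then stimulated with an EC20 of TRH (10 nM final). Enhancement of the Gq-mediated intracellular calcium response was scored.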
TRHR agonist = activates the human TRH receptor | TRHR cells, calcium flux fluo-8, FDSS agonist mode | P34981 | 360,000 compounds, 0.18% hits | AID 493084 | activation, % at 2 µM; further: 0% is about no effect
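In this calcium-flux screen, cells bearing human TRHR are dye-loaded with fluo-8, baselined for 10 cycles, then exposed to library compounds; positive kinetic calcium responses during the agonist phase mark hits, with TRH as control.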
D1 PAM = human D1 dopamine receptor positive modulation; P21728; HEK293 TREx D1 cells, calcium flux, dopamine EC20 potentiation; potentiation, % at 10 µM; 360,000 compounds, 0.036% hits; AID 504651; in the data active means potentiation above about 30%; further: 0% is about no effect
* = called active by the depositor; . = no result shown; ! = a repeat was not active. Only some compounds are listed: those with a hit (about 4.7% of all), similar ones and a draw of the others. Unless noted, no stated cut-off is given here; in the data, active means activation above about 30%; inactive means the rest.

SMILES | D1 antag | D1 ag | TRHR enhancer | TRHR agonist | D1 PAM
CC(C)(C)c1cccc(Cn2nnc3ccccc32)c1O | -43* | 29 | -3 | 0 | -10
O=C(NNC1=NS(=O)(=O)c2ccccc21)c1ccc(Cl)cc1 | -25 | 0 | 3 | 0 | -9
CCOC(=O)c1ccc(NC(=S)N2CCSC2c2ccc(OC)cc2)cc1 (stereo not given) | 19 | 40* | 7 | -1 | 10
CC(C)OC(=O)c1c(NC(=O)c2cccc(C(F)(F)F)c2)sc2c1CCCC2 | -10 | 1 | -4 | -1 | 1
Cc1ccc(-c2noc(CCC(=O)NCC3CCN(Cc4cccc(C)c4)CC3)n2)cc1 | -24 | 51* | 6 | 4 | -10
COc1cccc2sc(N(CCCN(C)C)C(=O)c3ccc(S(=O)(=O)N4CCCc5ccccc54)cc3)nc12 | -13 | 39* | 1 | 1 | -1
COCCCNC(=O)C1CCN(C(=O)c2cc3sccc3n2Cc2ccc(Cl)cc2)CC1 | -39* | 11 | 15 | 0 | -5
COCCCn1c(=O)c2sccc2n(Cc2cccc(F)c2)c1=O | -36* | 3 | -11 | -1 | -3
COc1ccccc1C(=O)NC(CCSC)C(=O)OC(C)C(N)=O (stereo not given) | 8 | 0 | 36* | -1 | -1
O=C(COC(=O)c1ccc([N+](=O)[O-])cc1)Nc1ccc(Cl)cn1 | -37* | 5 | 5 | 0 | 6
CC(=O)NC(=S)Nc1ccc(S(=O)(=O)N(C)Cc2ccccc2)cc1 | -31* | 19 | 13 | -1 | -8
Cc1ccc(NC(=O)Nc2cc(S(C)(=O)=O)ccc2Cl)cc1 | -38* | 3 | -3 | -1 | -3
Cc1cccc2c1-c1sc(C(=O)N3CCN(c4ccc(F)cc4)CC3)cc1CO2 | 10 | 1 | 0 | 0 | -2
O=C(c1ccc(CS(=O)Cc2ccccc2Cl)o1)N1CCN(c2cccc(Cl)c2)CC1 (stereo not given) | -45* | 28 | 2 | -1 | -17
CC1OC(OC2C(OC3C(O[C@H]4CC[C@]5(C)C6C=C[C@]78OC[C@@]9(CC[C@@H](C)[C@H](C)C97)[C@H](O)C[C@@]8(C)[C@]6(C)CC[C@H]5C4(C)C)OC(C)C(O)C3O)OC(CO)C(O)C2O)C(O)C(O)C1O (stereo not given in full) | 35 | 394* | -17 | 59* | 16
Cc1ccc(S(=O)(=O)N2CCC(=O)N(CCOC(=O)Nc3cccc(Cl)c3)CC2)cc1 | -31* | 3 | -5 | 0 | -5
COc1ccc(-n2nc(C(=O)Nc3cc(OC)c(OC)c(OC)c3)c(=O)n(C)c2=O)cc1 | 11 | -1 | -4 | 0 | -3
CCc1nn(CC(=O)NC(C)CC)c(=O)c2cc3occc3n12 (stereo not given) | 13 | 1 | 1 | 1 | -3
COc1cc(Cl)c(C)cc1NC(=O)CSCc1nc(-c2ccc(OC)c(OC)c2)no1 | -5 | 0 | -5 | 0 | 4
CC(=O)c1cccc(NC(=O)CCn2nc(C)c(S(=O)(=O)N(C)C)c2C)c1 | -47* | 0 | 3 | 1 | -1
COC(=O)c1cc(NC(=O)c2ccccc2F)cc(C(=O)OC)c1 | -32* | 6 | 5 | -1 | 3
O=C(CCN1C(=O)/C(=C/c2cccs2)SC1=S)Nc1ccccn1 | -13 | 45* | 0 | 7 | -8
Cn1ccc2c(OCC(=O)Nc3ccc([N+](=O)[O-])cc3)cccc2c1=O | -37* | 3 | 11 | 0 | 0
CCCCC(=O)Nc1ccccc1C(=O)OCc1cc(=O)n2nc(C3CCCCC3)sc2n1 | -3 | -1 | -3 | 0 | 0
CC[C@H](C)/C=C(C)/C=C/C1=CC2=CC(=O)[C@]3(C)OC(=O)[C@@H](C(C)=O)[C@@H]3C2=CO1 | -14 | 42* | -6 | 11 | 4
SMILES | D1 antag | D1 ag | TRHR enhancer | TRHR agonist | D1 PAM
CC(C)CCN1C(=O)c2ccccc2CC1(C)C(=O)NC1CCCCC1 (stereo not given) | -4 | -1 | 8 | 0 | -4
Cc1ccc(NC(=O)C2CCN(S(=O)(=O)c3ccc4c(c3)CCCN4C(=O)C3CCC3)CC2)cc1 | -48* | 1 | -4 | -1 | -7
Cc1cc(/C=N/n2cnnc2)c(C)n1-c1ccc(Cl)cc1Cl | -35* | 15 | -6 | 1 | -5
COc1ccc(-c2nc3ccccc3o2)cc1NC(=O)COc1ccc(C(C)(C)C)cc1 | 13 | 1 | 4 | 2 | 1
CCc1ccc(C(C)NC(=S)NCc2ccc(F)cc2)cc1 (stereo not given) | 3 | 76* | -7 | 9 | -1
Cc1ccc(NC(=O)CCCNC(=O)c2ccc(Cl)cc2)c(O)c1 | -32* | 3 | -3 | -1 | 1
COc1ccccc1CNS(=O)(=O)c1cc2c3c(c1)CCN3C(=O)CC2 | -11 | 11 | 30*! | 0 | -6
O=C(Nc1ccc(C(=O)NCC2CCN(Cc3ccccc3F)CC2)cc1)C1=CSCCO1 | 3 | 4 | 1 | 0 | -3
COc1ccc2[nH]c(=O)c(CN(Cc3ccccc3)C(=S)NCC3CCCO3)cc2c1 (stereo not given) | 3 | 2 | 35* | -1 | 8
COc1cc(/C=C2/C(=O)NN(c3cccc(C)c3)C2=O)cc([N+](=O)[O-])c1O | -4 | 1 | 9 | 0 | 17
Cc1cccc(Cn2c(=O)n(-c3ccc(Cl)c(Cl)c3)c(=O)c3c(C)c(C)sc32)c1 | -2 | 0 | 15 | 0 | 0
CC1N=C2c3ccccc3N=C(SCC(=O)NCc3ccc(Cl)cc3)N2C1=O (stereo not given) | -1 | 3 | 0 | -1 | 0
COc1ccc2c(c1)c1c(c(=O)n(Cc3ccccc3)c(=O)n1CC(=O)NCc1ccccc1Cl)n2C | 7 | 9 | -18 | 0 | 0
CC(C)(C)OC(=O)Cc1nnc(CNC(=O)c2ccccc2)s1 | -6 | 2 | -2 | -1 | 0
COc1cccc2cc(C(=O)N(Cc3cccs3)CC3CCCO3)c(=O)oc12 (stereo not given) | -38* | 1 | 3 | 0 | -4
CCOc1ccc(S(=O)(=O)N2CCCC(C(=O)NCc3cccnc3)C2)cc1 (stereo not given) | -31* | 1 | -2 | 0 | -9
O=C(Cn1cc(CNCc2ccccc2)nn1)Nc1cc(C(F)(F)F)ccc1Cl | 0 | 3 | 3 | 0 | -6
N#Cc1nc(Nc2ccc(C(F)(F)F)cc2)nc(NC2CCCC2)n1 | -10 | 8 | -1 | 0 | -6
CCOc1ccc(-n2cc(-c3ccccc3)c3c(NCc4ccc(F)cc4)ncnc32)cc1 | 12 | 3 | -7 | 2 | 4
O=c1c(N2CCc3ccccc3C2)csc2ccc(Br)cc12 | 11 | 6 | 1 | 1 | 2
CC1CCN(S(=O)(=O)c2ccc(NC(=O)CN3CCCC3)cc2)CC1 | 26 | 36* | 0 | 1 | 3
O=C(c1ccc(CS(=O)Cc2ccccc2Cl)o1)N1CCN(c2ccccn2)CC1 (stereo not given) | -3 | -1 | -4 | 0 | -5
CCc1ccccc1NC(=O)CSc1ncc(S(=O)(=O)c2ccccc2)c(N)n1 | 2 | 3 | -2 | 0 | 1
O=C(N/N=C/c1cc(Br)ccc1O)c1ccccc1Cl | -42* | 2 | 6 | 0 | -5
Cc1ccc(-c2nnc(Nc3ccc(Br)cc3)c3ccccc23)cc1S(=O)(=O)NCC1CCCO1 (stereo not given) | -21 | -2 | 1 | 0 | -2
COc1cccc(COC(=O)c2ccc(-c3nnn(Cc4cccc(OC)c4)n3)cc2)c1 | 2 | 6 | 0 | 3 | -2
COc1ccccc1NC(=O)CSc1nc2c(oc3ccccc32)c(=O)n1-c1ccc(C)cc1 | -39* | 6 | 1 | 1 | -4

Source: PubChem BioAssay
